Whole data set: some 33,000 sequences, median “e-score” near -0.053, cut for the highest 2% near 0.38. This excerpt belongs to a sample that is enriched for the highest values.
These sequences were tested against T1, SIX1 homeodomain (reference allele) (human, UniProt Q15475 108-198) (assay: universal protein binding microarray; Universal all-10-mer PBM (8x60K, AMADID 030236), 300 nM GST-tagged protein, Alexa Fluor 488 anti-GST; buffer, salt, pH and temperature not stated (as in Berger); high values mean tight binding). Details: protein: ivt; tags: N-terminal GST; dsDNA, one strand shown.
T1 sequence: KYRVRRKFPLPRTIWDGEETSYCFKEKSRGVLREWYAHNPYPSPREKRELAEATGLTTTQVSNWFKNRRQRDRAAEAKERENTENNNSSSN
How it was run: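 Binding of GST-tagged homeodomains is given as 8-mer E-scores from the Universal PBM Analysis Suite. The proteins were produced by in vitro transcription/translation, quantified by anti-GST western blot against a recombinant GST standard curve, and applied in duplicate at 300 nM final concentration to universal 'all 10-mer' protein binding microarrays (8×60K format).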

Sequence | binding signal [E-score]
AGGGATAC | 0.4148 ± 0.000559
CCGATGCG | 0.215 ± 0.071
AGCGATCC | 0.356 ± 0.0223
AGCGGATC | 0.375 ± 0.0283
ACCGCGAT | 0.323 ± 0.00333
CAGATTAA | 0.217 ± 0.0579
TCATCCGA | 0.255 ± 0.0149
ACGATAGC | 0.217 ± 0.0418
AAGGATCC | 0.35 ± 0.0205
CCCCATCA | 0.152 ± 0.0305
ACTATCAC | 0.279 ± 0.062
ATACACAC | 0.249 ± 0.0542
ATCGGTGG | 0.189 ± 0.0514
AATACCCC | 0.4268 ± 0.000757
ATATTCAG | 0.164 ± 0.0437
AGATACTC | 0.402 ± 0.0473
CCTATCGC | 0.29 ± 0.0221
TATCATCA | 0.412 ± 0.0218
AGGTGTTG | 0.2361 ± 0.00141
ATAGCACA | 0.169 ± 0.00707
ATCGTATC | 0.441 ± 0.0183
CCGTCTCA | 0.268 ± 0.0487
ATATGTTC | 0.334 ± 0.0471
CCCGTGTA | 0.171 ± 0.0224
GGGCTATA | 0.2005 ± 0.00146

Sequence | binding signal [E-score]
TATCCAGA | 0.3343 ± 0.00221
GATATGGC | 0.418 ± 0.0102
GGTGATAC | 0.4856 ± 0.00178
GAATATCC | 0.276 ± 0.0527
CTATCTGA | 0.231 ± 0.0348
ATACCCCC | 0.454 ± 0.015
ATTACCCC | 0.177 ± 0.0101
GGAACACC | 0.187 ± 0.018
ATCTACTG | 0.22 ± 0.0235
ACCGACAC | 0.2857 ± 0.000453
AATGGTGT | 0.287 ± 0.00727
ATATCCGA | 0.429 ± 0.0108
GATACTCA | 0.429 ± 0.0251
AATACATC | 0.204 ± 0.0447
ACCATGTA | 0.197 ± 0.0756
GTGTCATA | 0.369 ± 0.0321
ATCCTGGG | 0.235 ± 0.00999
TCTCCAGA | 0.165 ± 0.00783
GGATCTCA | 0.298 ± 0.0172
ATCACACG | 0.256 ± 0.0276
CGTAATAC | 0.256 ± 0.0115
GATCACCA | 0.334 ± 0.0295
GCCAATAC | 0.16 ± 0.00361
GGTATAGA | 0.3008 ± 0.001
GATATAGA | 0.318 ± 0.034

Sequence | binding signal [E-score]
ATCCATTA | 0.244 ± 0.00287
CCGGGAGA | 0.177 ± 0.081
AGATCAGG | 0.284 ± 0.0116
CAAAGATC | 0.209 ± 0.0122
GAATACCA | 0.278 ± 0.0281
AAATATCT | 0.157 ± 0.0748
TATAAATA | 0.16 ± 0.095
CTGCGATC | 0.322 ± 0.0185
GGCGGGTA | 0.228 ± 0.0067
CGGGGAGA | 0.182 ± 0.0823
ATGGATAG | 0.247 ± 0.00822
CCCCGCCA | 0.161 ± 0.0538
GTAGGATA | 0.355 ± 0.00663
ATATAACG | 0.2329 ± 0.00214
ATACGTCC | 0.24 ± 0.0851
TATATAAA | 0.197 ± 0.00308
AGATCACA | 0.255 ± 0.00822
ACACCGTC | 0.262 ± 0.00999
GGTATATA | 0.384 ± 0.0217
CATACCCA | 0.208 ± 0.066
AAGGGTGA | 0.21 ± 0.0127
GGATATCA | 0.487 ± 0.00885
GGGATGAA | 0.191 ± 0.0459
CCGATCGC | 0.212 ± 0.0392
AGCGATAT | 0.42 ± 0.0465

Sequence | binding signal [E-score]
GATCATCC | 0.41 ± 0.0124
GCGGGATA | 0.3486 ± 0.00158
TATCCGAA | 0.334 ± 0.0355
ATAGCCAA | 0.218 ± 0.0447
CGACACCA | 0.416 ± 0.0371
GGGATTAC | 0.167 ± 0.011
CTATTATC | 0.189 ± 0.0626
AACCATCT | 0.154 ± 0.0503
AGATCGGA | 0.255 ± 0.00445
ATAGTGCA | 0.163 ± 0.0274
GATTACGC | 0.225 ± 0.0112
ATCGGCGA | 0.263 ± 0.0285
GACACGTA | 0.211 ± 0.0335
ATCTTCTA | 0.227 ± 0.0812
GCCAGATA | 0.213 ± 0.0509
ATCCTTGG | 0.189 ± 0.0361
ATGAAACC | 0.242 ± 0.0415
AAACGATC | 0.216 ± 0.065
ATCGTAGA | 0.193 ± 0.0118
GTACACCA | 0.233 ± 0.039
GTATATAA | 0.245 ± 0.0101
ATACGTCG | 0.284 ± 0.0738
ACGGTGAT | 0.181 ± 0.00713
CCCTATCC | 0.359 ± 0.0609
ATACTATC | 0.401 ± 0.0105

Sequence | binding signal [E-score]
ATCCTTTC | 0.212 ± 0.0474
GTATAGAA | 0.215 ± 0.0496
CGTATAGA | 0.28 ± 0.00298
TACGCATA | 0.197 ± 0.0197
GATCCGGC | 0.3929 ± 0.00159
ATACTAAG | 0.209 ± 0.0591
ATACACAT | 0.289 ± 0.00303
AGTATCTG | 0.317 ± 0.0419
GATCCCGA | 0.377 ± 0.0296
ATATGATG | 0.202 ± 0.0156
ACTATCAA | 0.253 ± 0.0636
CGTTAGTA | 0.194 ± 0.00764
AATACACC | 0.336 ± 0.00415
GATTATAC | 0.34 ± 0.0371
CTGATACA | 0.404 ± 0.00574
CATACGGA | 0.178 ± 0.0693
TAGGATAA | 0.21 ± 0.0705
GATGTATA | 0.306 ± 0.0136
ACTAATCC | 0.228 ± 0.027
CGAATCGA | 0.182 ± 0.0398
AGGCGTAT | 0.318 ± 0.00622
GGGGTCAA | 0.151 ± 0.00175
ATATCTCA | 0.391 ± 0.0526
CATATCTA | 0.322 ± 0.0223
ACCTATCA | 0.336 ± 0.0088

Sequence | binding signal [E-score]
GTATTATA | 0.377 ± 0.042
CCCTGAGC | 0.178 ± 0.0455
ATCACTCA | 0.335 ± 0.0213
GATACGCA | 0.4207 ± 0.00257
CCTGATAC | 0.4721 ± 0.0017
CTAGACAC | 0.158 ± 0.012
ATCAGGAA | 0.165 ± 0.0245
GAGATAGC | 0.161 ± 0.0517
AGTGGTAT | 0.35 ± 0.0207
CGGATATA | 0.422 ± 0.00574
CCGGAATA | 0.162 ± 0.00262
ATCCAGTA | 0.242 ± 0.0094
AGATCAGC | 0.273 ± 0.00331
ATATCAAC | 0.418 ± 0.0449
CGGTGTAA | 0.257 ± 0.00735
GAGTTATC | 0.248 ± 0.0177
CTATCGTA | 0.266 ± 0.0154
GATCGATC | 0.362 ± 0.0437
GCTGAGAC | 0.214 ± 0.0303
CATAATAC | 0.34 ± 0.0222
TCATCTCA | 0.298 ± 0.0135
TAGATACA | 0.25 ± 0.019
ACGATTAA | 0.152 ± 0.0367
AATAACAC | 0.151 ± 0.0395
CAAACCCG | 0.174 ± 0.0382

Sequence | binding signal [E-score]
ATACCCCA | 0.43 ± 0.00878
CAGGATCG | 0.297 ± 0.0493
CAGTATAG | 0.178 ± 0.0386
AGATCATA | 0.323 ± 0.00987
ATCAGGTA | 0.2929 ± 0.00141
ATGTATCG | 0.38 ± 0.0144
ATCGATCC | 0.389 ± 0.0532
CTCTATCC | 0.216 ± 0.0113
CATGTATA | 0.223 ± 0.0131
GTGTTATA | 0.219 ± 0.0623
GTATTTAA | 0.172 ± 0.0151
GTATCTTA | 0.312 ± 0.0466
ATCCGCTC | 0.377 ± 0.0055
GCAGATCC | 0.272 ± 0.0482
AGGTATCC | 0.461 ± 0.0111
AGTCGGAT | 0.296 ± 0.0281
CCGGATCC | 0.424 ± 0.034
AAGGGTAA | 0.173 ± 0.0225
ATGAGACC | 0.295 ± 0.00298
ATGGTATC | 0.469 ± 0.00713
GACACTCC | 0.258 ± 0.0239
GTATCAAA | 0.452 ± 0.0436
